The target of assay [1] is Casein kinase I isoform gamma-2 (Homo sapiens) (UniProt P78368). The following applies: at 1 µM.
Assay [2] concerns the target Casein kinase I isoform gamma-3 (Homo sapiens) (UniProt Q9Y6M4). Conditions: at 0.1 µM.
Assay [3] has the same target. The following applies: at 1 µM.
The target in assay [4] is Cyclin-dependent kinase 1 (Homo sapiens) (UniProt P06493). The following applies: at 0.1 µM.
Assay [5] has the same target. Conditions: at 1 µM.
The target in assay [6] is Cyclin-dependent kinase 2 (Homo sapiens) (UniProt P24941). The following applies: at 0.1 µM.
For assay [7] the target is unchanged. The following applies: at 1 µM.
Assay [8] shares this target. The following applies: at 0.1 µM. The source holds these as a separate data set.
Assay [9] has the same target. The following applies: at 1 µM. The source holds these as a separate data set.
In assay [10] the target is T1, CDK3/Cyclin E (Homo sapiens) (UniProt P24864+Q00526). The following applies: at 0.1 µM.
T1 sequence (P24864 whole entry, looked up): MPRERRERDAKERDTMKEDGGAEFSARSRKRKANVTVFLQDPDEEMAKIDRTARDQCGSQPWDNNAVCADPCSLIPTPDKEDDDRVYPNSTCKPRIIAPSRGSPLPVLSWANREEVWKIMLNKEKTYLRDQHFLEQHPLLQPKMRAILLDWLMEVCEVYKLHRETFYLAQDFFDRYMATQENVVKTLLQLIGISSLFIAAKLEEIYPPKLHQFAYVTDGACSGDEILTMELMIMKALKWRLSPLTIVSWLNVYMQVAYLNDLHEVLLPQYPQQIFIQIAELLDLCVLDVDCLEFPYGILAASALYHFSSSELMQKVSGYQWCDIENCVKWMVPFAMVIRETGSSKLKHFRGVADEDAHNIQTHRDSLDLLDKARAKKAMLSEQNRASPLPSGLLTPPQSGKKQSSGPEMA
T1 sequence (Q00526 whole entry, looked up): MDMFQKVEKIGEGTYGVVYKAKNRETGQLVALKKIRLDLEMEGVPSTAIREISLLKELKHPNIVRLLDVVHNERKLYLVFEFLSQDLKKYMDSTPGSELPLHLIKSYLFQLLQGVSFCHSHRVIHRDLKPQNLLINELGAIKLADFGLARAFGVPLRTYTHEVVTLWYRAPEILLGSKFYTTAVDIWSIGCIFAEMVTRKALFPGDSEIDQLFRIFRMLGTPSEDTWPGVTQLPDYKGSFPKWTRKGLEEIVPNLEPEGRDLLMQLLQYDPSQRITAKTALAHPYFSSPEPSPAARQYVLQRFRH
Assay [11] concerns the target T1, CDK3/Cyclin E (Homo sapiens). The following applies: at 1 µM.
Assay [12] deals with Cyclin-dependent kinase 4 (Homo sapiens) (UniProt P11802). The following applies: at 0.1 µM.
Sequence of Cyclin-dependent kinase 4 (Homo sapiens) (P11802 whole entry): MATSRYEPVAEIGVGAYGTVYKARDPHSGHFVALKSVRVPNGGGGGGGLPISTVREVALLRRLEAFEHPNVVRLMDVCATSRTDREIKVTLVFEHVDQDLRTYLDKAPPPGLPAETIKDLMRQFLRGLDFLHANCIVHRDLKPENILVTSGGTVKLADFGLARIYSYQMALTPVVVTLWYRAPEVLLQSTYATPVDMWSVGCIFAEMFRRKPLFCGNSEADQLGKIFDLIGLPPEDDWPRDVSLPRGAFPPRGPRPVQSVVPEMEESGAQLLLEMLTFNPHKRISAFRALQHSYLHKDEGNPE
The target is the same in assay [13]. Conditions: at 1 µM.
Assay [14] concerns the target Cyclin-dependent kinase 5 (Homo sapiens) (UniProt Q00535). The following applies: at 0.1 µM.
Assay [15] has the same target. The following applies: at 1 µM.
Assay [16] deals with Cyclin-dependent kinase 6 (Homo sapiens) (UniProt Q00534). The following applies: at 0.1 µM.
Sequence of Cyclin-dependent kinase 6 (Homo sapiens) (Q00534 whole entry): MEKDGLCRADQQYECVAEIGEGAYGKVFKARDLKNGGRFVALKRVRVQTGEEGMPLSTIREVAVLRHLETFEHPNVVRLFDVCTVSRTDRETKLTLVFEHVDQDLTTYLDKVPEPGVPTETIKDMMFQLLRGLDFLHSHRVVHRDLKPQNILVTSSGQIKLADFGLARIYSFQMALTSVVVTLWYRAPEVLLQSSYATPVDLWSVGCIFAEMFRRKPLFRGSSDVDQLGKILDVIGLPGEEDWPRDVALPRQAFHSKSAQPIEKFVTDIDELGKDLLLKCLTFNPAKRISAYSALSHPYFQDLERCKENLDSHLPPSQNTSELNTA
Assay [17] has the same target. The following applies: at 1 µM.
Assay [18] addresses Dual specificity protein kinase CLK2 (Homo sapiens) (UniProt P49760). The following applies: at 0.1 µM.
The target is the same in assay [19]. Conditions: at 1 µM.
For assay [20], the target named is Dual specificity protein kinase CLK3 (Homo sapiens) (UniProt P49761). The following applies: at 0.1 µM.
Sequence of Dual specificity protein kinase CLK3 (Homo sapiens) (P49761 whole entry, looked up): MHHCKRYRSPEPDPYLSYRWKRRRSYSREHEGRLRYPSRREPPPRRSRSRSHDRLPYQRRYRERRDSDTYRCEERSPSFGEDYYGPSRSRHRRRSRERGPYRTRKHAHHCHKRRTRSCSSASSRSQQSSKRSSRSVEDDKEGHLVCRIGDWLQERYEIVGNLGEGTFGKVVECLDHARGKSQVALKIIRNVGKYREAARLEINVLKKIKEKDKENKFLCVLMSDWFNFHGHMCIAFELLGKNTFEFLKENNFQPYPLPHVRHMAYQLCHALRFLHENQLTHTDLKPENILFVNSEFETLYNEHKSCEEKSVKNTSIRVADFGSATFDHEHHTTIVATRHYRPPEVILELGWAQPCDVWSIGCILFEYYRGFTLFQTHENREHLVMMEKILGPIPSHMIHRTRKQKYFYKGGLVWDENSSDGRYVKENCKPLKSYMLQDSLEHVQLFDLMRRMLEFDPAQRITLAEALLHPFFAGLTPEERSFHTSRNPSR

SMILES strings stand for the structures.

Sequence of Cyclin-dependent kinase 5 (Homo sapiens) (Q00535 whole entry, looked up): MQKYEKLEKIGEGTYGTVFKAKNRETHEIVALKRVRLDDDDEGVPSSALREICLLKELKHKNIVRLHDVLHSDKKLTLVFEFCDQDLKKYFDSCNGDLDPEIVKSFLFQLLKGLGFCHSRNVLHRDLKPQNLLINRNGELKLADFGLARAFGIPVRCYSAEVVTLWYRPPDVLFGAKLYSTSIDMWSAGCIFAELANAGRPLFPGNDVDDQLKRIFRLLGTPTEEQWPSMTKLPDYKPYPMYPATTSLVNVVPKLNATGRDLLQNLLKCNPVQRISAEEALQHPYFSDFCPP
Sequence of Cyclin-dependent kinase 1 (Homo sapiens) (P06493 whole entry, looked up): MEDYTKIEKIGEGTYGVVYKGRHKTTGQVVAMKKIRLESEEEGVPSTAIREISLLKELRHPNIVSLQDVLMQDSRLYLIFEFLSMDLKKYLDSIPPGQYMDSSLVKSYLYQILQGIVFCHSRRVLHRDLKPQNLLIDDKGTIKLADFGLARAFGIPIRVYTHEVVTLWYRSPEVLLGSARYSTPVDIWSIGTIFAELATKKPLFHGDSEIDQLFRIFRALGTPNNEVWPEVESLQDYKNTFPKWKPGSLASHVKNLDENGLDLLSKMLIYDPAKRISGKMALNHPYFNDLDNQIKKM
Sequence of Casein kinase I isoform gamma-3 (Homo sapiens) (Q9Y6M4 whole entry, looked up, canonical isoform): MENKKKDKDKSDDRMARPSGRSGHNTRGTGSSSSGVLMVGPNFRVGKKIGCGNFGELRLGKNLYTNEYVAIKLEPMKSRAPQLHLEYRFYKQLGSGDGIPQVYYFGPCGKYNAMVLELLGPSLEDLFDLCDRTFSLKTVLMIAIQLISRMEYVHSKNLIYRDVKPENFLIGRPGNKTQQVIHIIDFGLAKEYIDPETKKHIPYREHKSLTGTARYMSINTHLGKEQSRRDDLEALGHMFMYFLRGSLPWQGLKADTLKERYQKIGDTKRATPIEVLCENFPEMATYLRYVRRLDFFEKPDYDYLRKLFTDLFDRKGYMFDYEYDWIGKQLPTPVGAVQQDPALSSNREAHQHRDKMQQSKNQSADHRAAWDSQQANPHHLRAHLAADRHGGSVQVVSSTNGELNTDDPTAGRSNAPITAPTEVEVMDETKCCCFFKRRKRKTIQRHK
Sequence of Dual specificity protein kinase CLK2 (Homo sapiens) (P49760 whole entry, looked up): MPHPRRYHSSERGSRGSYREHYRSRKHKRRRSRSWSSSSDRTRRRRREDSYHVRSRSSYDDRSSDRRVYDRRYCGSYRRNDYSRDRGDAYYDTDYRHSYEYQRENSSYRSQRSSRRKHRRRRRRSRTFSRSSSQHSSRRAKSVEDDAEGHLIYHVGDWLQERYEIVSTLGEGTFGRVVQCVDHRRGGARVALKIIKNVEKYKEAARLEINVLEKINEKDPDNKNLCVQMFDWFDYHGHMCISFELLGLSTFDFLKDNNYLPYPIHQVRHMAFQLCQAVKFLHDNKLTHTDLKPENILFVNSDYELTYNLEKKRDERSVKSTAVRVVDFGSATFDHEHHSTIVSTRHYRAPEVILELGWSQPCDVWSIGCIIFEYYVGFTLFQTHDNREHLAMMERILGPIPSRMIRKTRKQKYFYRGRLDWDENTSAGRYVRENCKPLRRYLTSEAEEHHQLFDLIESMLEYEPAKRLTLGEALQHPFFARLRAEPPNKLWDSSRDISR
Sequence of Casein kinase I isoform gamma-2 (Homo sapiens) (P78368 whole entry, looked up, canonical isoform): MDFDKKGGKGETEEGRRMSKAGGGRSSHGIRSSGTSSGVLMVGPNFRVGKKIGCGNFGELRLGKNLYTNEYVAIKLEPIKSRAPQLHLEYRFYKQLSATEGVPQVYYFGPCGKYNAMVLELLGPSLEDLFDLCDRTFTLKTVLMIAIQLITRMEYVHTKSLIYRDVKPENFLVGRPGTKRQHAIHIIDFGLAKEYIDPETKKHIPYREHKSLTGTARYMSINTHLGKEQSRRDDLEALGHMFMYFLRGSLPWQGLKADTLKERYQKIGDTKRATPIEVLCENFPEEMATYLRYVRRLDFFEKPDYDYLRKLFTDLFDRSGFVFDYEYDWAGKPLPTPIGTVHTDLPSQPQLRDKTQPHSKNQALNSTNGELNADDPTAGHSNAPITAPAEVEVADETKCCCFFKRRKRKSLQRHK

In general, inhibition refers to the drop in the measured response relative to a control, in per cent. `c1ccc(-c2n[nH]cc2-c2ccnc(-c3ccc(OCCn4ccnc4)cc3)c2)nc1`: the inhibition in assay [1] was 4.02%; in assay [2] it was 0.42%; in assay [3], 5.22%; in assay [4], -0.35%; in assay [5], 1.46%; in assay [6], 1.03%. Besides, the inhibition in assay [7] was -8.72%; in [8], 2.23%; in [9], 5.64%; in assay [10], 2.33%; in assay [11] it was 0.94%; in assay [12] it was 1.86%. Besides, the inhibition in [13] is 6.97%; in assay [14], 1.11%; in assay [15] it was 4.49%; in assay [16], 1.43%; in assay [17], 10%; in assay [18], 0.61%. The inhibition worked out at 1.21% in assay [19] and 3.95% in assay [20].

Regarding `Fc1cccc(COc2ccc(Nc3ncncc3C#Cc3ccccc3)cc2Cl)c1`, the inhibition is 4.69% in assay [1]; 4.31% in [2]; 4.88% in [3]; 0.35% in [4]; 1.89% in assay [5]; 1.7% in assay [6]. For the same molecule, the inhibition in assay [7] is 5.5%; in [8] it was 4.38%; in [9] it was 4.99%; in assay [10] it was 1.59%; in [11] it was -2.37%; in [12], 2.27%. In addition, the inhibition in [13] was 2.61%; in assay [14], 1.02%; in assay [15], 1.31%; in [16], 3.3%; in assay [17], 2.89%; in [18], 1.45%. Besides, the values for the inhibition in assay [19] and in assay [20] were 2.09% and 2.41%, respectively.

Take `Cc1c2ccc(N(C)c3ccnc(Nc4cccc(S(N)(=O)=O)c4)n3)cc2nn1C`: the inhibition in [1] is 0.79%; in assay [2] it was -0.12%; in [3], 1.23%; in assay [4], -2.06%; in assay [5] it was 1.04%; in assay [6] it was -1.06%. For the same molecule, the inhibition in assay [7] is 4.54%; in assay [8], 2.08%; in assay [9] it was 4.14%; in assay [10], 3.58%; in assay [11], 2.13%; in assay [12], -3.55%. For the same molecule, the inhibition in assay [13] is 9.57%; in [14], -1.58%; in [15], 0.35%; in assay [16], -1.51%; in assay [17], 15.3%; in [18] it was 1.61%. For the same molecule, the inhibition in [19] is 0.97%; in assay [20], -1.14%.

Consider `CCS(=O)(=O)c1ccc(OC)c(Nc2ncc(-c3cccc(C(C)=O)c3)o2)c1`, for which the inhibition was determined as 1.92% in assay [1]; 1.93% in assay [2]; 1.37% in [3]; 0.64% in assay [4]; 1.52% in [5]; 1.87% in [6]. Also, the inhibition in [7] came to 6.76%; in assay [8] it was 3.84%; in [9], 8.73%; in [10] it was 0.35%; in assay [11], 1.82%; in [12], 2.53%. Further, the inhibition amounted to 3.06% in assay [13]; 1.03% in assay [14]; 3.09% in assay [15]; 4.78% in assay [16]; 5.56% in assay [17]; 28.6% in [18]. For the same molecule, the figures for the inhibition in assay [19] and in assay [20] were 82.8% and 1.61%, respectively.

Turning to `O=C(O[C@H]1CN[C@H](C#Cc2cc3ncnc(Nc4ccc5c(cnn5Cc5ccccc5)c4)c3s2)C1)N1CCOCC1`, the inhibition is 0.77% in assay [1]; -1.09% in assay [2]; 1.79% in assay [3]; 2.44% in assay [4]; 4.08% in [5]; 0.92% in assay [6]. For the same molecule, the inhibition in [7] is -1.09%; in [8], 3.48%; in [9] it was 2.34%; in assay [10], -0.1%; in assay [11], -1.05%; in [12] it was 0.36%. In addition, the inhibition in assay [13] was 3.2%; in assay [14], 2.53%; in assay [15], 3.35%; in assay [16], -1.23%; in assay [17] it was 0.26%; in [18], -1.51%. For the same molecule, the values for the inhibition in assay [19] and in [20] were -0.74% and -0.96%, respectively.

As for `O=C1Nc2ccccc2/C1=C1\CCc2cc(O)ccc21`, the inhibition is 8.01% in [1]; 4.01% in assay [2]; 6.11% in assay [3]; 1.03% in [4]; 3.82% in assay [5]; 3.01% in assay [6]. In addition, the inhibition in [7] came to 5.49%; in [8] it was 5.72%; in [9] it was 10.6%; in assay [10], 4.58%; in assay [11] it was 2.91%; in [12] it was 3.57%. Moreover, the inhibition came to 7.74% in assay [13]; 1.5% in assay [14]; 7.54% in [15]; 3.57% in [16]; 30.5% in assay [17]; 2.81% in [18]. Besides, the inhibition turned out to be 13.6% in [19] and 1.61% in [20].

`CC1(C)CC(n2cnc(-c3ccc(F)cc3)c2-c2ccnc(N)n2)CC(C)(C)N1`: the inhibition in [1] was 0.56%; in assay [2] it was -0.9%; in assay [3] it was 5.01%; in assay [4], -0.29%; in assay [5], 0.21%; in assay [6], 1.22%. Further, the inhibition in assay [7] was 0.26%; in assay [8], 1.34%; in assay [9], 0.26%; in assay [10], 2.06%; in assay [11] it was -0.65%; in assay [12], 1.99%. Also, the inhibition in assay [13] is 2.08%; in assay [14], 0.25%; in [15] it was 0.14%; in assay [16], -2.02%; in assay [17], 1.29%; in assay [18], 0.85%. Besides, the inhibition in assay [19] stood at 0.02%; in assay [20], 0.82%.

Consider `COC(=O)Nc1nc2cc(Oc3ccc(NC(=O)Nc4ccccc4)cc3)ccc2[nH]1`, for which the inhibition came out at 1.9% in assay [1]; 0.58% in assay [2]; 1.63% in assay [3]; 1.24% in assay [4]; 1.72% in assay [5]; 1.21% in [6]. Further, the inhibition is 0.35% in assay [7]; 1.69% in [8]; 3.15% in assay [9]; 2.16% in [10]; -3.23% in assay [11]; 0.66% in [12]. Further, the inhibition is 1.41% in assay [13]; 0.28% in assay [14]; 0.86% in assay [15]; 0.73% in assay [16]; -1.23% in assay [17]; 1.75% in [18]. Also, the inhibition in [19] was -1.36%; in assay [20], 1.37%.

Source of the values: ChEMBL document CHEMBL1961873, “Compounds: GSK PKIS; Assays: Nanosyn kinase panel” (2012).
